Results on eight compounds are retold here after PubChem BioAssay (Tox21).

Experiment [1] can be described thus: qHTS assay to identify small molecule agonists of the constitutive androstane receptor (CAR) signaling pathway - cell viability counter screen (AID 1224836). Note: nearly all actives have a fitted effect of over 45% in size. Note: potency is the fitted concentration of half-maximal effect. The procedure, abridged:
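Counter screen multiplexed with the CAR reporter readout: HepG2 cells co-transfected with hCAR and the CYP2B6-2.2kb construct receive a 15-concentration compound series and 0.75 uM PK11195 (final), then CellTiter-Fluor fluorescence is read after 23 h.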

A short description of experiment [2]: qHTS assay to identify small molecule antagonists of the constitutive androstane receptor (CAR) signaling pathway - cell viability counter screen (AID 1224837). Note: nearly all actives have a fitted effect of over 45% in size. Note: potency is the fitted concentration of half-maximal effect. The procedure, abridged: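 To flag cytotoxic false antagonists, HepG2 hCAR/CYP2B6-2.2kb cells were treated 23 hr with 15-concentration compound series and 50 nM CITCO at 37 C/5% CO2; CellTiter-Fluor fluorescence was the measured end point.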

Experiment [3] addresses Nuclear receptor subfamily 1 group I member 3 (Homo sapiens) (UniProt Q14994). As to the kind of experiment: qHTS assay to identify small molecule antagonists of the constitutive androstane receptor (CAR) signaling pathway (AID 1224838).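 Note: HepG2 cells stably expressing hCAR with CYP2B6 luciferase reporter stimulated by CITCO; % is set by controls: 0 for no effect and ±100 for the full control effect; nearly all actives have a fitted effect of over 40% in size.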 The procedure, abridged:
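Human hepatoma HepG2 cells expressing hCAR and a CYP2B6 promoter (2.2 kb) luciferase construct; compound titration (15 points) with 50 nM CITCO final, 24 h at 37 C/5% CO2; luminescence via ONE-Glo after 30 min at room temperature.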
(In general: qHTS replaces the single test concentration by a dilution series.)

The target is the same in experiment [4]. As to the kind of experiment: qHTS assay to identify small molecule agonists of the constitutive androstane receptor (CAR) signaling pathway (AID 1224839). For activation: % is set by controls: 0 for no effect and ±100 for the full control effect. Note: nearly all actives have a fitted effect of over 15% in size. Note: potency is the fitted concentration of half-maximal effect. The procedure, abridged:
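A 15-concentration quantitative screen uses HepG2 cells co-transfected stably with human CAR and CYP2B6-2.2kb reporter. Treatment lasts 24 h with 0.75 uM PK11195 final present; ONE-Glo luminescence is the signal.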

Experiment [5] can be described thus: qHTS assay to identify small molecule antagonists of the estrogen related receptor signaling pathway with the pleiotropic PPARgamma coactivator (PGC) from Tox21 10K library - cell viability counter screen (AID 1224840; active = well fitted cell-killing curve with a large enough effect in the repeat runs, not every such curve was filed as active; note: nearly all actives have a fitted effect of over 40% in size; note: potency is the fitted concentration of half-maximal effect). The method, boiled down:
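Seeded PGC/ERR cells (2,000/well, 6 h, 37 C/5% CO2) get compound by pin tool; 17.5 h incubation at 37 C; CellTiter-Fluor added, 30 min, fluorescence measured.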

For experiment [6], the target named is Thyrotropin receptor (Homo sapiens) (UniProt P16473). Kind of experiment: qHTS assay to identify small molecule agonists of the thyroid stimulating hormone receptor (TSHR) signaling pathway (AID 1224843; calls by dose curve; note: nearly all actives have a fitted effect of over 45% in size; note: potency is the fitted concentration of half-maximal effect; for activation: % is set by controls: 0 for no effect and ±100 for the full control effect). The procedure, abridged: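 Using 15 concentrations per compound in triplicate, cAMP production was monitored in TSHR-HEK293 cells after 30 min compound incubation at RT; HTRF reagents followed, with fluorescence intensity recorded after 1 h.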

Experiment [7] in a line: qHTS assay to identify small molecule agonists of the hypoxia (HIF-1) signaling pathway - cell viability counter screen (AID 1224844; calls by dose curve; note: nearly all actives have a fitted effect of over 50% in size; note: potency is the fitted concentration of half-maximal effect). The procedure, abridged: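 HRE-bla ME-180; 0.5% dFBS; cpd 17 h, 37C, 5% CO2; CellTiter-Glo lum., 30 min RT, post-FRET read, same wells.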
Experiment [8] can be described thus: qHTS assay to identify small molecule agonists of the hypoxia (HIF-1) signaling pathway (AID 1224846; active = well fitted activation curve with a large enough effect in the signal ratio in the repeat runs, not every such curve was filed as active; the % refers to the signal ratio; note: % is set by controls: 0 for no effect and ±100 for the full control effect). The method, boiled down: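 Reporter induction in HRE-bla ME-180 cells is taken as agonism: cells sit 5 hrs after plating, receive compounds or DMSO only, incubate 17 hrs at 37C under 5% CO2, and are loaded with CCF4-AM for beta-lactamase FRET measurement.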

Experiment [9] is described as follows: qHTS assay to identify small molecule agonists of H2AX - cell viability counter screen (AID 1224847; calls by dose curve; note: nearly all actives have a fitted effect of over 30% in size; note: potency is the fitted concentration of half-maximal effect). The procedure, abridged: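 We seed wild-type CHO-K1 cells overnight, treat them for 3 hr at 37C with compounds in 15-concentration series, and quantify remaining viability by CellTiter-Glo luminescence.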
The nature of experiment [10]: qHTS RealTime-Glo MT Cell Viability Assay in HEK293 cells - 32 hour (AID 1224868). Note: nearly all actives have a fitted effect of over 50% in size. Note: potency is the fitted concentration of half-maximal effect. The procedure, abridged: (§1)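 HEK293 cells were seeded at 600 cells/well together with NanoLuc luciferase and cell-permeant prosubstrate, preincubated 5 h at 37 C/5% CO2, then given compound in DMSO by pintool. Luminescence from viable-cell prosubstrate reduction was read repeatedly over 40 h.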

A short description of experiment [11]: qHTS RealTime-Glo MT Cell Viability Assay in HEK293 cells - 16 hour (AID 1224872). Note: nearly all actives have a fitted effect of over 50% in size. Note: potency is the fitted concentration of half-maximal effect. The method, boiled down:
as §1

Experiment [12] can be described thus: qHTS assay to identify small molecule agonists of H2AX (AID 1224845; active = well fitted activation curve with a large enough effect in the signal ratio in the repeat runs, not every such curve was filed as active; the % refers to the signal ratio; note: potency is the fitted concentration of half-maximal effect). The method, boiled down:
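Wild-type CHO-K1 cells plated overnight, then exposed 3 hr at 37C to compounds at 15 concentrations (0.76% DMSO). Lysed, then HTRF anti-pH2AX(S139)-cryptate/anti-H2AX-d2 detection after 24 hr at room temperature; emissions 665 and 620 nm.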

Experiment [13] is described as follows: qHTS RealTime-Glo MT Cell Viability Assay in HepG2 cells - 24 hour (AID 1224867). Note: % is set by controls: 0 for no effect and ±100 for the full control effect; nearly all actives have a fitted effect of over 50% in size. The method, boiled down: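 HepG2 cells were seeded at 600 cells/well together with NanoLuc luciferase and a cell-permeant prosubstrate, preincubated 5 h at 37 C/5% CO2, then pin-dosed with compounds in DMSO. Nonlytic luminescence from viable cells was read at each time point.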

Experiment [14] can be described thus: A CellTox Green Cytotoxicity Assay to monitor cytotoxicity in HEK293 cells - 0 hour (AID 1224869). The procedure, abridged: (§2)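 Tox21 screen in HEK293: membrane-impermeant cyanine dye fluoresces on binding dead-cell DNA; compound pinned 5 h post-seeding, plates held at 37 C, signal read repeatedly through 40 h.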
A short description of experiment [15]: qHTS RealTime-Glo MT Cell Viability Assay in HepG2 cells - 40 hour (AID 1224870). Note: nearly all actives have a fitted effect of over 50% in size. Note: potency is the fitted concentration of half-maximal effect. The procedure, abridged: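 HepG2 cells mixed with RealTime-Glo MT reagents (NanoLuc plus cell-permeant prosubstrate) were seeded at 600 cells/well, incubated 5 h at 37 C/5% CO2, then pinned with compounds in DMSO; nonlytic luminescence tracked viability during 40 h treatment.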

A short description of experiment [16]: qHTS assay to identify small molecule antagonists of the estrogen related receptor (ERR) signaling pathway from Tox21 library (AID 1224848). The procedure, abridged:
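Tox21 10K compounds in DMSO tested for ERR pathway antagonism in NTP's ERR cell line; 18 h, 37 C exposure; ONE-Glo luminescence.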

Experiment [17] in a line: qHTS assay to identify small molecule agonists of the estrogen related receptor (ERR) signaling pathway from Tox21 library (AID 1224849; calls by dose curve; note: % is set by controls: 0 for no effect and ±100 for the full control effect; nearly all actives have a fitted effect of over 15% in size). The following applies: ERR reporter cell line, ONE-Glo luciferase, 18 h. The procedure, abridged:
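Tox21 compounds tested for ERR agonism in an NTP reporter cell line: 18 h treatment at 37 C, then ONE-Glo luminescence.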

Experiment [18] is described as follows: A CellTox Green Cytotoxicity Assay to monitor cytotoxicity in HEK293 cells - 40 hour (AID 1224871). Note: nearly all actives have a fitted effect of over 45% in size. Note: potency is the fitted concentration of half-maximal effect. The procedure, abridged: as §2

Values joined by “and” are separate entries in the source; they are usually repeats but may differ in a detail not shown here. Equal entries are not always repeated. A number with no mark means an inactive call. Inconclusive results are not listed. Active and inactive are the calls of the source. Unless noted, calls come from the whole dose curve; as a rule, active = well fitted curve in the direction sought with a large enough effect in the repeat runs; inconclusive = weak or mixed curves; inactive = no such curve, though single readings can be large; an effect the other way counts as inactive or inconclusive.

Chain of Thyrotropin receptor (Homo sapiens) (P16473 whole entry, looked up): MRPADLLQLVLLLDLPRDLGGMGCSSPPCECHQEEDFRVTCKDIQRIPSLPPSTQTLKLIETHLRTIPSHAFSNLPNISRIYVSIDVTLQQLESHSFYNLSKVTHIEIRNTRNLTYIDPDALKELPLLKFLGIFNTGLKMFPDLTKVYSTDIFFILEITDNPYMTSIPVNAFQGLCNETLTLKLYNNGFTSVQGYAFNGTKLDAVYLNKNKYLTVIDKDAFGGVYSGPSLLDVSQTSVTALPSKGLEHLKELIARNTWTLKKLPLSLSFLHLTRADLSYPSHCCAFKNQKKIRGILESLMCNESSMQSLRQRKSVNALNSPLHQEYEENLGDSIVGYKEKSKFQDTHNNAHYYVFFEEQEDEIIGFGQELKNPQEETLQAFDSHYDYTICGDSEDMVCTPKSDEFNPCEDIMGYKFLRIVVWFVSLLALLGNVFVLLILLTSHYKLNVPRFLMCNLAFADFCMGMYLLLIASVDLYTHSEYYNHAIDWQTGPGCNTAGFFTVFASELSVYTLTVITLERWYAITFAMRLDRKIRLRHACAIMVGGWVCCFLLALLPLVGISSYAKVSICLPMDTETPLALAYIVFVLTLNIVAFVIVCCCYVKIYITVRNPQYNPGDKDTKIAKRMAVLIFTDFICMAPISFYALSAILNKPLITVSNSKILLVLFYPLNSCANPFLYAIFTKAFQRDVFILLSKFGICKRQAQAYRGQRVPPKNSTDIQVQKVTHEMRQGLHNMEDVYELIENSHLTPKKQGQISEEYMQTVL
Chain of Nuclear receptor subfamily 1 group I member 3 (Homo sapiens) (Q14994 whole entry, looked up): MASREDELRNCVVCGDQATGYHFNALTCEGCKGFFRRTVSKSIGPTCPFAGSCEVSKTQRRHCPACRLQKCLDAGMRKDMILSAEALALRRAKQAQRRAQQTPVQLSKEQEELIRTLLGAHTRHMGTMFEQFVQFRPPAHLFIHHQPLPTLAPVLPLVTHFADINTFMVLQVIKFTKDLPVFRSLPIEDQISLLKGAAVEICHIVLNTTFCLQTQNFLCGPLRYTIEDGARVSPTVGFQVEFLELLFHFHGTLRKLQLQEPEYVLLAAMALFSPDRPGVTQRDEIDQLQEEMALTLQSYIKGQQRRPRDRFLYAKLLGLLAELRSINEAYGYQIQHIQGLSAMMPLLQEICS

For the compound `CCCC(C)CCC(C)=O` (configuration not stated), the Potency result in [1], in experiment [2], in experiment [3], in experiment [4], in experiment [5] and in [6] was “inactive” in each case. The Potency entry in experiment [7], in experiment [9], in experiment [10] and in experiment [11] was “inactive” in each case. Besides, the compound was classed as inactive in experiment [8].

Take `CN(C)CCN1CCOCC1`: the Potency entry in experiment [1], in [2], in [3], in experiment [4], in [5] and in experiment [6] was “inactive” in each case. For the same compound, the Potency entry in experiment [12], in experiment [9], in experiment [13], in experiment [10], in experiment [14] and in [15] was “inactive” in each case. In experiment [11], the Potency entry is “inactive”. Moreover, in [8], the call was inactive.

Turning to `CSc1ccc2c(c1)N(CCC1CCCCN1C)c1ccccc1S2` (configuration not stated), the Potency in experiment [1] was 48.4 µM (active); in [2], 54.3 µM (active); in experiment [5] it was 30.5 µM (active) and 29.8 µM (active); in [9], 50.3 µM (active) and 55.2 µM (active); in experiment [16], 27.2 µM (active); in experiment [10], 15.4 µM (active). Further, the Potency in experiment [15] was 30.8 µM (active); in experiment [18], 30.8 µM (active); in [11], 17.3 µM (active). Besides, the Potency result in [3], in [4], in [6] and in [14] was “inactive” each time. The activity change, positive = activation in experiment [17] (at 42.5 µM (top of the series)) is -67.5%; in [17] (at 92.4 µM (top of the series)), -73.9%.

For `CC(C)=CCCC(C)CCOC(=O)C(C)C` (configuration not stated), the Potency entry in [1], in experiment [2], in experiment [3], in experiment [4], in experiment [5] and in [6] was “inactive” throughout. The Potency entry in experiment [7], in experiment [12], in experiment [9], in [10], in experiment [14] and in experiment [15] was “inactive” throughout. Besides, the Potency result in experiment [18] and in experiment [11] was “inactive” in each case.

With `Nc1ncnc2c1ncn2[C@@H]1O[C@H](COP(=O)(O)O)[C@@H](O)[C@H]1O`, the Potency entry in experiment [1], in [2], in [3], in experiment [4], in experiment [5] and in experiment [6] was “inactive” each time. Further, the Potency result in experiment [12], in experiment [9], in experiment [10], in [14], in experiment [15] and in [11] was “inactive” each time.

For the compound `Cn1cnc2ncnc(N)c21`, the Potency entry in experiment [1], in experiment [2], in experiment [3], in [4], in [5] and in [6] was “inactive” in each case. Further, the Potency entry in experiment [7], in [9], in experiment [10], in experiment [14], in experiment [15] and in experiment [18] was “inactive” each time. The Potency result in experiment [11] is “inactive”. In addition, the call in [8] was inactive.

As for `Clc1ccc(C(c2ccccc2Cl)C(Cl)Cl)cc1` (configuration not stated), the Potency result in experiment [1], in experiment [2], in experiment [3], in experiment [5], in [13] and in experiment [14] was “inactive” throughout. For the same compound, the Potency result in experiment [15] and in [18] was “inactive” each time. For the same compound, the Potency in experiment [4] was 13.7 µM (active) and 11.9 µM (active); in experiment [6] it was 12.2 µM (active) and 5.31 µM (active); in experiment [7], 54.9 µM (active); in [12] it was 113 µM (active); in experiment [9], 101 µM (active).

Regarding `Brc1ccccn1`, the Potency entry in experiment [1], in experiment [2], in experiment [3], in experiment [4], in experiment [5] and in experiment [6] was “inactive” each time. In addition, the Potency entry in [7], in experiment [9], in [13], in experiment [10], in experiment [14] and in experiment [18] was “inactive” in each case. For the same compound, in experiment [11], the Potency entry is “inactive”. Further, the call in experiment [8] was inactive.
